Results from PubChem BioAssay (EPA / NIEHS).
Inconclusive results are not listed. Active and inactive are the calls of the source. Rule for the calls, unless noted: active = hit-call score of the fitted dose curve at least 0.9, where 1 is the maximum; inconclusive = response in the unintended direction; inactive = score below 0.9.

test: STM_H9_OrnCyssISnorm_ratio: Stemina devTOX quickPredict H9 human embryonic stem cell (hESC)-based Assay for Ornithine (ORN):Cystine (CYSS) Ratio (AID 2283714)
In short: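 H9 hESC, 72h, q24h re-dose; last-day media → acetonitrile deproteinization → UPLC-HRMS. ORN:CYSS ratio from isotope-normalized EIC areas, vs 0.1% DMSO; MTX references on each plate.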

SMILES | AC50 | outcome
CCCCCCCCCC[N+](C)(C)[O-] | 22.1 µM (active) | –
O=C(O)CN(CC(=O)O)CC(=O)O | 13 µM (active) | –
O=C(O)c1cccnc1 | – | inactive
Cc1cc(Cc2ccc(N)c(C)c2)ccc1N | – | inactive
CN(C)CCCN1c2ccccc2Sc2ccc(Cl)cc21 | 0.897 µM (active) | –
CCc1nc(N)nc(N)c1-c1ccc(Cl)cc1 | 31.1 µM (active) | –
Cc1ccc(C(C)(C)C)c(O)c1 | 15 µM (active) | –
CCCC[C@H]1CN(CC2CCOCC2)C(=O)OC12CCN(C1(C)CCN(C(=O)c3c(C)ncnc3C)CC1)CC2 | – | inactive
CC(=O)[C@@]1(O)CC[C@H]2[C@@H]3CCC4=CC(=O)CC[C@]4(C)[C@H]3CC[C@@]21C | 73.4 µM (active) | –
CCN(CC)CCOc1ccc(C(=C(Cl)c2ccccc2)c2ccccc2)cc1 | 2.53 µM (active) | –
CCc1cc(C2=C(C(=O)O)N(c3ccccc3C(F)(F)F)S(=O)(=O)c3ccccc32)cc2c1OCO2 | – | inactive

test: CEETOX_H295R_MTT_cell_viability: Viability Assessment in the CeeTox HT-H295R MTT Assay (AID 2283718; active = hit-call score of the fitted dose curve at least 0.9, where 1 is the maximum; inactive = score below 0.9;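 for AC50: curve fitted both ways so AC50 may mark viability loss or gain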)
In short: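 H295R cells prestimulated 48 h with 10 uM forskolin, then exposed 48 h to test chemical (0.1% DMSO final). Viability by MTT (0.5 mg/ml, 4 h, 37 C), absorbance 570/650 nm; percent change versus DMSO, bidirectional fit.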

SMILES | outcome | AC50
CCC(C)N(C)C(=O)c1cc2ccccc2c(-c2ccccc2Cl)n1 (stereo not drawn) | inactive | –
CCCCCCCCCC[N+](C)(C)[O-] | inactive | –
CC(COCC(C)OC(=O)c1ccccc1)OC(=O)c1ccccc1 (stereo not drawn) | inactive | –
CCCCc1nc2cccnc2n1Cc1ccc(-c2ccccc2-c2nnn[nH]2)cc1 | inactive | –
O=C(O)CN(CC(=O)O)CC(=O)O | inactive | –
CC(=O)O[C@]1(C(C)=O)CC[C@H]2[C@@H]3C=C(Cl)C4=CC(=O)[C@@H]5C[C@@H]5[C@]4(C)[C@H]3CC[C@@]21C | inactive | –
Oc1ccccc1O | inactive | –
O=C(Oc1ccccc1)c1cccc(C(=O)Oc2ccccc2)c1 | inactive | –
Cc1cc(Cc2ccc(N)c(C)c2)ccc1N | inactive | –
CC(C)(O)c1ccc(CNC(=O)c2cccnc2Oc2ccc(F)cc2)cc1 | inactive | –
Oc1ccc(O)cc1 | inactive | –
S=c1[nH]c2ccccc2s1 | inactive | –
CC(=O)[C@@]1(O)CC[C@H]2[C@@H]3CCC4=CC(=O)CC[C@]4(C)[C@H]3CC[C@@]21C | inactive | –
CCN(CC)CCOc1ccc(C(=C(Cl)c2ccccc2)c2ccccc2)cc1 | inactive | –
Cc1c(C)c2c(c(C)c1O)CCC(C)(COc1ccc(CC3SC(=O)NC3=O)cc1)O2 (stereo not drawn) | – | 32.1 nM (active)

test: Tanguay_ZF_120hpf_ActivityScore_legacy: (Legacy) Oregon State University Tanguay Lab 120 Hour Post-fertilization zebrafish Assay Score for Activity (AID 2283742);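 for AC50: dechorionated Tropical 5D wild-type zebrafish embryos held singly per well; static exposure from 6 hpf until 120 hpf at 28 °C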
In short: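 In this whole-embryo screen, dechorionated zebrafish were exposed from 6 hpf until 120 hpf at 28C under a 0.64% DMSO vehicle. Developmental malformations and death were recorded by brightfield microscopy as binary endpoints.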

SMILES | outcome | AC50
Cc1ccc(-c2cc(C(F)(F)F)nn2-c2ccc(S(N)(=O)=O)cc2)cc1 | inactive | –
CCC(C)N(C)C(=O)c1cc2ccccc2c(-c2ccccc2Cl)n1 (stereo not drawn) | inactive | –
CC(C)OC(=O)C(C)(C)Oc1ccc(C(=O)c2ccc(Cl)cc2)cc1 | inactive | –
CCCCCCCCCC[N+](C)(C)[O-] | inactive | –
CC(COCC(C)OC(=O)c1ccccc1)OC(=O)c1ccccc1 (stereo not drawn) | inactive | –
CCCCc1nc2cccnc2n1Cc1ccc(-c2ccccc2-c2nnn[nH]2)cc1 | inactive | –
O=C(O)CN(CC(=O)O)CC(=O)O | inactive | –
CC(=O)CC(c1ccccc1)c1c(O)c2ccccc2oc1=O (stereo not drawn) | inactive | –
N[C@@H](Cc1c[nH]c2ccccc12)C(=O)O | inactive | –
CC(=O)O[C@]1(C(C)=O)CC[C@H]2[C@@H]3C=C(Cl)C4=CC(=O)[C@@H]5C[C@@H]5[C@]4(C)[C@H]3CC[C@@]21C | inactive | –
CCCCC(CC)CO (stereo not drawn) | inactive | –
O=C(O)c1cccnc1 | inactive | –
Oc1ccccc1O | inactive | –
O=Cc1ccccc1C=O | – | 3.08 µM (active)
O=C(Oc1ccccc1)c1cccc(C(=O)Oc2ccccc2)c1 | inactive | –
Cc1cc(Cc2ccc(N)c(C)c2)ccc1N | inactive | –
CN(C)CCCN1c2ccccc2Sc2ccc(Cl)cc21 | – | 33.7 µM (active)
CC(C)(O)c1ccc(CNC(=O)c2cccnc2Oc2ccc(F)cc2)cc1 | inactive | –
CCc1nc(N)nc(N)c1-c1ccc(Cl)cc1 | inactive | –
Cc1ccc(C(C)(C)C)c(O)c1 | inactive | –
Cc1occc(=O)c1O | inactive | –
Oc1ccc(O)cc1 | – | 2.69 µM (active)
CCCC[C@H]1CN(CC2CCOCC2)C(=O)OC12CCN(C1(C)CCN(C(=O)c3c(C)ncnc3C)CC1)CC2 | inactive | –
CC(=O)[C@@]1(O)CC[C@H]2[C@@H]3CCC4=CC(=O)CC[C@]4(C)[C@H]3CC[C@@]21C | inactive | –
CCN(CC)CCOc1ccc(C(=C(Cl)c2ccccc2)c2ccccc2)cc1 | – | 37.8 µM (active)
Cc1c(C)c2c(c(C)c1O)CCC(C)(COc1ccc(CC3SC(=O)NC3=O)cc1)O2 (stereo not drawn) | inactive | –
CCc1cc(C2=C(C(=O)O)N(c3ccccc3C(F)(F)F)S(=O)(=O)c3ccccc32)cc2c1OCO2 | inactive | –
